Results taken from the supplement of paper PMC10338343.
± gives the standard deviation.

Key:
[1] = test system: MILI (PIWIL2) piRISC loaded with piRNA #1 (26 nt); assay: pre-steady-state target cleavage rate (min^-1); guide: piRNA #1 5'p-UGAGGUAGUAGGUUGUAUAGUAUCCA; higher = faster piRNA-guided slicing of the target; conditions: auxiliary factor: 500 nM mouse GTSF1
Method in brief: (§1)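 With or without 500 nM GTSF1 partner protein, 1 nM active affinity-purified piRISC carrying one synthetic guide was mixed with 0.1 nM transcribed, DNA-blocked target RNA library in HEPES–potassium acetate buffer at 33 °C for 0–8 or 0–960 min. Uncleaved targets were sequenced and normalised to depth and to weakly complementary targets, three trials were pooled, and k3 was capped at 0.0001 min^-1. The pre-steady-state cleavage rate came from a burst-and-steady-state fit.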

[2] = test system: EfPiwi piRISC loaded with piRNA #1 (26 nt); assay: pre-steady-state target cleavage rate (min^-1); auxiliary factor: 500 nM Ephydatia muelleri Gtsf1; guide: piRNA #1 5'p-UGAGGUAGUAGGUUGUAUAGUAUCCA; MIWI and MILI are mouse PIWI proteins and EfPiwi is from a freshwater sponge; tags in brackets are library labels; higher = faster piRNA-guided slicing of the target
Method in brief: as §1

GGAGUGGAAACUAUACAACCUACUACCUGA
pre-steady-state target cleavage rate [1]: 0.105 ± 0.023
pre-steady-state target cleavage rate [2]: 0.00283 ± 0.0023

GGAGACCAUACUAUACAACCUACUACUCUCA
pre-steady-state target cleavage rate [1]: 0.331 ± 0.028
pre-steady-state target cleavage rate [2]: 0.00773 ± 0.0036

GGAGACCAUAAUAUACAACCUACUACCUCA
pre-steady-state target cleavage rate [1]: 0.0982 ± 0.013
pre-steady-state target cleavage rate [2]: 0.0856 ± 0.03

GGAGUGGAUAGUAUACAACCAACUACCUCA
pre-steady-state target cleavage rate [1]: 0.0064 ± 0.0029
pre-steady-state target cleavage rate [2]: 0.00306 ± 0.0018

GGAGAGGAUACUAUACAGCCUACUACCUCA
pre-steady-state target cleavage rate [1]: 0.132 ± 0.013
pre-steady-state target cleavage rate [2]: 0.105 ± 0.04

GGAGACCAUUCUAUACAACCUACAACCUCA
pre-steady-state target cleavage rate [1]: 0.13 ± 0.013
pre-steady-state target cleavage rate [2]: 0.00312 ± 0.0031

GGAGUGGAUACUAUACACCUACUACCUCA
pre-steady-state target cleavage rate [1]: 0.0342 ± 0.0053
pre-steady-state target cleavage rate [2]: 0.157 ± 0.056

GGAGACGAUACUAUACAACCUACAACCACA
pre-steady-state target cleavage rate [1]: 0.0888 ± 0.035
pre-steady-state target cleavage rate [2]: 0.00436 ± 0.0022

GGAGUGGAUACUAUACUACCUACUUCCUCA
pre-steady-state target cleavage rate [1]: 0.0121 ± 0.0027
pre-steady-state target cleavage rate [2]: 0.00222 ± 0.0021

GGAGAGCAUACUAUACAACCUACUACCACA
pre-steady-state target cleavage rate [1]: 0.158 ± 0.018
pre-steady-state target cleavage rate [2]: 0.00318 ± 0.0021

GGAGACCUAUGAUAACAACCUACUACCUACA
pre-steady-state target cleavage rate [1]: 0.0036 ± 0.0024
pre-steady-state target cleavage rate [2]: < 0.0001

GGAGACCAUACAUAUACAACCUACUACCUCA
pre-steady-state target cleavage rate [1]: 0.101 ± 0.013
pre-steady-state target cleavage rate [2]: 0.0645 ± 0.025

GGAGACCUAACUAUACCACCUACUACCUCA
pre-steady-state target cleavage rate [1]: 0.0944 ± 0.018
pre-steady-state target cleavage rate [2]: 0.0066 ± 0.0031

GGAGACCUUACUAUACUACCUACUACCUCA
pre-steady-state target cleavage rate [1]: 0.159 ± 0.014
pre-steady-state target cleavage rate [2]: 0.00739 ± 0.0039

GGAGACCAUACUAUACAACCUACUUCCUGA
pre-steady-state target cleavage rate [1]: 0.0889 ± 0.02
pre-steady-state target cleavage rate [2]: 0.00388 ± 0.0027

GGAGACCUUUCAAUACAACCUACUACCUCA
pre-steady-state target cleavage rate [1]: 0.0649 ± 0.017
pre-steady-state target cleavage rate [2]: 0.00501 ± 0.0042

GGAGAGGAUACUAUACAAGCUUCUACCUCA
pre-steady-state target cleavage rate [1]: 0.0253 ± 0.0037
pre-steady-state target cleavage rate [2]: 0.0045 ± 0.0024

GGAGUCGAUAGUAUACAACCUACUACCUCA
pre-steady-state target cleavage rate [1]: 0.154 ± 0.011
pre-steady-state target cleavage rate [2]: 0.0054 ± 0.0038

GGAGACGAUACUAUAGAACGUACUACCUCA
pre-steady-state target cleavage rate [1]: 0.0134 ± 0.0023
pre-steady-state target cleavage rate [2]: 0.00177 ± 0.0015

GGAGACCUUACUAUACCACCUACUACCUCA
pre-steady-state target cleavage rate [1]: 0.109 ± 0.014
pre-steady-state target cleavage rate [2]: 0.006 ± 0.003
